Measurements taken from the supplement of paper PMC11732987, “Enantioselective OTUD7B fragment discovery through chemoproteomics screening and high-throughput optimisation” (Communications Chemistry, 2025).

Key:
Assay in all cases: log2 ratio of Biotin-Ahx-Ub-VS probe labelling (fragment/DMSO); higher = less target engagement (more negative = stronger competition), active = hit call of the paper (q ≤ 0.05, log2 ratio ≤ -1)
Conditions in all cases: compound concentration: 200 uM; treatment time: 3 h
USP34 = USP34 (UniProt Q70CQ2)
Outline: (§1)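 The table lists average log2 ratios of fragment over vehicle, from an unpaired t-test on global-median-normalised Spectronaut label-free quantities. Proteins with ≥2 unique peptides were used. Samples were HEK293T lysate (495 µg) treated in triplicate with fragment at 200 µM or vehicle for 3 h, then with Biotin-Ahx-Ub-VS (0.5 µM final) for 1 h, with labelled DUBs NeutrAvidin-enriched and run by diaPASEF LC-MS/MS.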

USP36 = molecular target: T1, USP36 (UniProt Q9P275)
T1 sequence (whole entry): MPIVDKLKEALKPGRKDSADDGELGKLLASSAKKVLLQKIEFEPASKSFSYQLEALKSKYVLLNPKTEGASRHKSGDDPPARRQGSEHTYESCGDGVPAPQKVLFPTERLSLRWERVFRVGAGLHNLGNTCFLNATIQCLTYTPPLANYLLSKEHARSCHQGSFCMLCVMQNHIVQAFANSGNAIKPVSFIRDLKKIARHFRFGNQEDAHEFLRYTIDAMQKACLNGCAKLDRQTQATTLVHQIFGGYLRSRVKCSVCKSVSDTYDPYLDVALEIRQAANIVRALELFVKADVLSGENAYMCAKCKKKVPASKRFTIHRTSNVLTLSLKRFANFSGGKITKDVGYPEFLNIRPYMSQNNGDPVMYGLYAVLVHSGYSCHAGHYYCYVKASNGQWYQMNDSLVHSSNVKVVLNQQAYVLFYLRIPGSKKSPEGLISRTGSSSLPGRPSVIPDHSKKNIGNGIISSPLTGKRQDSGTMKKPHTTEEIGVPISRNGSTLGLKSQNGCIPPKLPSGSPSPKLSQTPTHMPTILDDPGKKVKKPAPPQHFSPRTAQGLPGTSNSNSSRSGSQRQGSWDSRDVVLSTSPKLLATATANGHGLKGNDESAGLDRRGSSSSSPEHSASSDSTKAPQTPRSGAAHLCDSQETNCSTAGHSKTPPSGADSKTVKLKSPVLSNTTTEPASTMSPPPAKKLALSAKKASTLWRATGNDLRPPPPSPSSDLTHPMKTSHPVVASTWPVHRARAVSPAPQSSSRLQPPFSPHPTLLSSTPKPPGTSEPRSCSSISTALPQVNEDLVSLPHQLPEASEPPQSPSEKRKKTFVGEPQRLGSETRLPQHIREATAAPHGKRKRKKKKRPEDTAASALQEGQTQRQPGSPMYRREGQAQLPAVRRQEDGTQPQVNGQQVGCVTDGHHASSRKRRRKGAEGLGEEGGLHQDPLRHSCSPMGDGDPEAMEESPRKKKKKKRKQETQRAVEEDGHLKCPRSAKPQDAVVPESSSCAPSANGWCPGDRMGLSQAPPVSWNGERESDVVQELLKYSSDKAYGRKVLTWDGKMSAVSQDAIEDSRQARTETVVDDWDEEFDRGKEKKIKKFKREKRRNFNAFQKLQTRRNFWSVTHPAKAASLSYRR
Outline: as §1

USP38 = molecular target: T2, USP38 (UniProt Q8NB14)
T2 sequence (whole entry): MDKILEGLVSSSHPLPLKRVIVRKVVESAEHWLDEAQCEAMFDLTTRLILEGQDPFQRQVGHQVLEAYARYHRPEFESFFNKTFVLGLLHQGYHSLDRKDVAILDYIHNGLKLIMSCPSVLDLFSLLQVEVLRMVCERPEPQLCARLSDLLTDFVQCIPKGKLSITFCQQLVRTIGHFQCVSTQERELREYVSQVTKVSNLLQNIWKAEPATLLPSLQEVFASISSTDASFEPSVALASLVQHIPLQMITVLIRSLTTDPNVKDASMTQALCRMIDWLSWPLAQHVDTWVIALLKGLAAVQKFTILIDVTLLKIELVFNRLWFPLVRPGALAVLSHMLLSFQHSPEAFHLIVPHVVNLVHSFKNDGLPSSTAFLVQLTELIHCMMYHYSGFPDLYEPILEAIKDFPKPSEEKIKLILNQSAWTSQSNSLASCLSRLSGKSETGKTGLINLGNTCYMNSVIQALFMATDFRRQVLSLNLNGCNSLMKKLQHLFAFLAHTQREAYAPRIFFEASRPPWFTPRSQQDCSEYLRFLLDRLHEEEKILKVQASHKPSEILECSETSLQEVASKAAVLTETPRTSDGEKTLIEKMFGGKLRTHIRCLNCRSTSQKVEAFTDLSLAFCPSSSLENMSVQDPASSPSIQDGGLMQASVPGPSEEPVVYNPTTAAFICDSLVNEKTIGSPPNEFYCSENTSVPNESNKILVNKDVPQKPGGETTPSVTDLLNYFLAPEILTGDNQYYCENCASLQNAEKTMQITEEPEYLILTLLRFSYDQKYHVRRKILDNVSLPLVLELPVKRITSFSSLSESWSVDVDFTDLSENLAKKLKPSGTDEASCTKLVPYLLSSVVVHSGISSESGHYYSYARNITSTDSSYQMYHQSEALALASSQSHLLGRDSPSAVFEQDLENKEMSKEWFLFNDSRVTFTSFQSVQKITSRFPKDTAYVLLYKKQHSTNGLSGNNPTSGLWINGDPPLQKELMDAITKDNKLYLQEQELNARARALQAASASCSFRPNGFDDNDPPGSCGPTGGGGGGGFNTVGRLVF
Outline: as §1

USP39 = molecular target: T3, USP39 (UniProt Q53GS9)
T3 sequence (whole entry): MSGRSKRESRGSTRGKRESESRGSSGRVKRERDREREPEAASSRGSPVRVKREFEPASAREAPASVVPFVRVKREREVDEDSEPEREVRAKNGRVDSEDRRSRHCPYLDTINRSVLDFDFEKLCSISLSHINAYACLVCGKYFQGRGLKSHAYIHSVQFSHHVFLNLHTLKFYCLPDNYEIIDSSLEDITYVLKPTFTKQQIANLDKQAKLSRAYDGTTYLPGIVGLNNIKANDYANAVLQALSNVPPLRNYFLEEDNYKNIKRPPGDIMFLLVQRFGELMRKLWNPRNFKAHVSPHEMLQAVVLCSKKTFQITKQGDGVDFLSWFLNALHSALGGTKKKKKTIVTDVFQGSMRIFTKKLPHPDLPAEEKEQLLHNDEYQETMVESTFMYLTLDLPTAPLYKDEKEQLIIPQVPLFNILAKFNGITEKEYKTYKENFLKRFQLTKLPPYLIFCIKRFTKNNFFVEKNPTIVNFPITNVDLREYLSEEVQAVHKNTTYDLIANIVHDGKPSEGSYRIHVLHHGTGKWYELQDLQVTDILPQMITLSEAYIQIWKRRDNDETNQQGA
Outline: as §1

USP4 = molecular target: T4, USP4 (UniProt Q13107)
T4 sequence (whole entry): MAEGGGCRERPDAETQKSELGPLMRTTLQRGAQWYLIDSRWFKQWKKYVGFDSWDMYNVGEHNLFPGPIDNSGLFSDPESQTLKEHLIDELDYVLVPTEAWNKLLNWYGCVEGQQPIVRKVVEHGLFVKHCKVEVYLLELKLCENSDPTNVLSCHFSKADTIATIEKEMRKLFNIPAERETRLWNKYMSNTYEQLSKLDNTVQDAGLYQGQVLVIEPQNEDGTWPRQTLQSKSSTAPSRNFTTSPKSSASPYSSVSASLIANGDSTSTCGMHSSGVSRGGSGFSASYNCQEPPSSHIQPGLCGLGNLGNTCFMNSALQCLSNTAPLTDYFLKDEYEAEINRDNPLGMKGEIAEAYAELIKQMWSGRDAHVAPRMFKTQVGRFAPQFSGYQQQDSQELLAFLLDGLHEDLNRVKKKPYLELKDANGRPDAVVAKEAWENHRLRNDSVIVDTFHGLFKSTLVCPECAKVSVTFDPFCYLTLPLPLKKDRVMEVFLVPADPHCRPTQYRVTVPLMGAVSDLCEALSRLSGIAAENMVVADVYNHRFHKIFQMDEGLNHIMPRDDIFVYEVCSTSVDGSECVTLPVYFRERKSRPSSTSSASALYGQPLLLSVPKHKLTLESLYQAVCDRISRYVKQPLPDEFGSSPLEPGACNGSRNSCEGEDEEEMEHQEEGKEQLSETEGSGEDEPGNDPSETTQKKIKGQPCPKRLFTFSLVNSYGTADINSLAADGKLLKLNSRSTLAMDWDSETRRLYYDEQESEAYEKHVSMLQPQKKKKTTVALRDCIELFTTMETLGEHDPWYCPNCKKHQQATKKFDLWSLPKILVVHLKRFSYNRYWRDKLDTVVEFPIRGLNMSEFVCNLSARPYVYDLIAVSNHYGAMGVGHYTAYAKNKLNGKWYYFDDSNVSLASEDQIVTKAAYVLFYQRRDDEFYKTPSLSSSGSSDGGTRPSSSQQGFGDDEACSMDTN
Outline: as §1

Measured: log2 ratio of Biotin-Ahx-Ub-VS probe labelling

Sequence of USP34 (Q70CQ2 whole entry, the tested form may be a part): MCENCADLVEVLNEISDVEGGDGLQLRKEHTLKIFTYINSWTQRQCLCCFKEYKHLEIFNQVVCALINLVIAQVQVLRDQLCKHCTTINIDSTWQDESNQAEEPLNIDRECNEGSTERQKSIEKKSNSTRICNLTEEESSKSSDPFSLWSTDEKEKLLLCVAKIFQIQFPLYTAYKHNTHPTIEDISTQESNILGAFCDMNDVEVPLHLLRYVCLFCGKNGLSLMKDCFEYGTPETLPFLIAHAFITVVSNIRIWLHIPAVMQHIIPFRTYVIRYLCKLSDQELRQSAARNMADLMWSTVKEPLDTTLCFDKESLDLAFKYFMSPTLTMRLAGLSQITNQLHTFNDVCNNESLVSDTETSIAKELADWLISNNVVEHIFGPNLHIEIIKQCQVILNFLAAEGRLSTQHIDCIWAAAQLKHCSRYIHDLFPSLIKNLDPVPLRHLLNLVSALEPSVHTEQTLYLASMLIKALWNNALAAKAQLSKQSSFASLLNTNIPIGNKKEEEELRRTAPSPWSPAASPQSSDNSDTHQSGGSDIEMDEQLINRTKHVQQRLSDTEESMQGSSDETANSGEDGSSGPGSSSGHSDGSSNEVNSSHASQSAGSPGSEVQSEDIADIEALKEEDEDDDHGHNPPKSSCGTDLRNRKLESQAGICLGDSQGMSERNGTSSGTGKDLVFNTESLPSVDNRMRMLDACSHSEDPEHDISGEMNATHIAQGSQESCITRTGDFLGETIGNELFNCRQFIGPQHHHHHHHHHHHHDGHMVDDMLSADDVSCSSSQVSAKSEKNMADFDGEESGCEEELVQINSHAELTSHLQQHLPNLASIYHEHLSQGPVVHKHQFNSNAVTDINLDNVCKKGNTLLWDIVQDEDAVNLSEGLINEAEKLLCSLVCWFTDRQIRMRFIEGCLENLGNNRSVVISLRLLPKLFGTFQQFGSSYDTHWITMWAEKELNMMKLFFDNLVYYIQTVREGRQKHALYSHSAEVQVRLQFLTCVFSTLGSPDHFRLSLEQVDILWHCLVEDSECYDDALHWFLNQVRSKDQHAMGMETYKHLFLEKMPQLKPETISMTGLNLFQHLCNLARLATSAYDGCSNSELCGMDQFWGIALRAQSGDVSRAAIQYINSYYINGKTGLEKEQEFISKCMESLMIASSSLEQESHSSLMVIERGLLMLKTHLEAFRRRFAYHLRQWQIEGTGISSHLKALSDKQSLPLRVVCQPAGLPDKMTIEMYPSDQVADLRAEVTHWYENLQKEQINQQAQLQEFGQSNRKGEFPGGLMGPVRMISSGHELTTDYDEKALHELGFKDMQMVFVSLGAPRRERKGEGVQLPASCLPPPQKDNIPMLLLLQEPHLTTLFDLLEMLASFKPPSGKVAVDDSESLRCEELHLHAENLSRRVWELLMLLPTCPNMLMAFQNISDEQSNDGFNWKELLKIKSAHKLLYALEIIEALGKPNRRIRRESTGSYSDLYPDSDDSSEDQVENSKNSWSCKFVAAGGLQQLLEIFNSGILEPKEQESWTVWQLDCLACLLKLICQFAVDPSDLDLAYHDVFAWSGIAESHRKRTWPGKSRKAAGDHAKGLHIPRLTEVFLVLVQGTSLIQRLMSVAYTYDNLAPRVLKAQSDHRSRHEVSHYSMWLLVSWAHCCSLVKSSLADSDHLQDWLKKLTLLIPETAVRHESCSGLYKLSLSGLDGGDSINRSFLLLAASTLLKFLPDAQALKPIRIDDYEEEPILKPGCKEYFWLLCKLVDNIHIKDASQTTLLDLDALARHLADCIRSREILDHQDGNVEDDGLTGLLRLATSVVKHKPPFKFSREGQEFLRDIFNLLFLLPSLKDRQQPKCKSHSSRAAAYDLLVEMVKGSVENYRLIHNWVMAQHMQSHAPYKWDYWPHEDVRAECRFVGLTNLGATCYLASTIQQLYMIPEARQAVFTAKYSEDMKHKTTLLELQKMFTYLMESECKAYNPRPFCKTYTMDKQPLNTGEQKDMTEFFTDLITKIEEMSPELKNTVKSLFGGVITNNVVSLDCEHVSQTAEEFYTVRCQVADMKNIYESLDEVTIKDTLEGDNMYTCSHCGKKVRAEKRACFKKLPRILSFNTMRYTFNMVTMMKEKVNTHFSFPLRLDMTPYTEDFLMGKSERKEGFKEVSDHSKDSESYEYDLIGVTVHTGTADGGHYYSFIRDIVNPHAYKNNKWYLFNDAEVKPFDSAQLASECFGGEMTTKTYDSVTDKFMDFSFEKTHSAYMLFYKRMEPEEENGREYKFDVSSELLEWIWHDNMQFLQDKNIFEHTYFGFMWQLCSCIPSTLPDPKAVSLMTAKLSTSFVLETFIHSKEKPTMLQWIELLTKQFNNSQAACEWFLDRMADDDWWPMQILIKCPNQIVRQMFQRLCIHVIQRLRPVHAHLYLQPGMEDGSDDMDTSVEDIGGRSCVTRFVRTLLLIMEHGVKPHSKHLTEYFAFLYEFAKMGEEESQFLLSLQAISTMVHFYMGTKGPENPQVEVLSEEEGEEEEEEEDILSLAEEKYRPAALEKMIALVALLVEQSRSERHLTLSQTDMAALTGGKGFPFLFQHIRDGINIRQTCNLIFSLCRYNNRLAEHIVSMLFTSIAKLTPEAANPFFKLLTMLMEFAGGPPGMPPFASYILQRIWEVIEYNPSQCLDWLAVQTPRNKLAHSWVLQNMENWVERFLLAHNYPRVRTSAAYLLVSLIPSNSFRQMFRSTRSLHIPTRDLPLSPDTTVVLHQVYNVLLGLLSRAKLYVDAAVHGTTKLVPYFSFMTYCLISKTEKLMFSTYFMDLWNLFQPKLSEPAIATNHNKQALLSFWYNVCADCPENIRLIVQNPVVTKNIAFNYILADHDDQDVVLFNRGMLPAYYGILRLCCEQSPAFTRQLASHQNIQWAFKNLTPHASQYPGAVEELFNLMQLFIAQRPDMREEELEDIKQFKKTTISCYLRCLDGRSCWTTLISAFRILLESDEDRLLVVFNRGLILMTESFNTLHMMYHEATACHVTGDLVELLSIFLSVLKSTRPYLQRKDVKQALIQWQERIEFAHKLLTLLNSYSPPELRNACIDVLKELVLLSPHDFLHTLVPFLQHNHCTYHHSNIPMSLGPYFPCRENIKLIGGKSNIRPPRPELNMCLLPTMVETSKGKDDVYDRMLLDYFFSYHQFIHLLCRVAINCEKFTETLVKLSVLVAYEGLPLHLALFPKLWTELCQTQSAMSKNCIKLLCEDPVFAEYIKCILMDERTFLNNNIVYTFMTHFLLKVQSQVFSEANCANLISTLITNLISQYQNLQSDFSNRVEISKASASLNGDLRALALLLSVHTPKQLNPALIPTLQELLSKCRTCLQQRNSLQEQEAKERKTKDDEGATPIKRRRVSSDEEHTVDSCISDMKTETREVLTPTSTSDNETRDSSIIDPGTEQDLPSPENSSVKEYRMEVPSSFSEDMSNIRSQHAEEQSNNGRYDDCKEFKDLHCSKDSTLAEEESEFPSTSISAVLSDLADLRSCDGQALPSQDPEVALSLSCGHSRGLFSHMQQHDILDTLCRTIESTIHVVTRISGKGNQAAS

O=C(CCl)N1CCC(O)(Cc2ccc(F)cc2)C1 (stereo not given)
inactive: USP34 -0.0775 | USP36 0.229 | USP38 0.29 | USP39 0.427 | USP4 -0.138
